Shown are actives, neighbours in structure and some others; about 4% of the full set was active somewhere.
697 NFkB inh – lowers PMA/ionomycin-induced NF-kB signal in 697 B cells; 0.33% of 330,000 active; AID 435022; 697 B-cell NF-kB luciferase reporter, 16 h; inhibition, % at 4 µM; in the data active means inhibition above about 35%
Beta apoptosis – blocks beta cell apoptosis | 0.8% of 300,000 active | INS-1E cytokine-induced death, ATP luminescence, 48 h; percent of positive-control rescue, neutral wells zero | protection from apoptosis, % (no concentration beside the values);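 active means Every replicate reaches about 75%, or at least half do and their mean reaches it too, limit read from the data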;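 further: higher means more ATP so stronger rescue from cytokine killing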
Jurkat NFkB inh – inhibitors of the PMA/ionomycin-induced NF-kB reporter in Jurkat cells; inhibition, % at 4 µM; PMA/ionomycin-induced NF-kB luciferase reporter, luminescence; 0.53% of 330,000 active; in the data active means inhibition above about 50%
Gli-Sufu antag – antagonists of Gli-Sufu signaling; Sufu-KO-LIGHT fibroblasts, Gli luciferase reporter luminescence; inhibition, % at 5 µM; 0.74% of 340,000 active;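 active means inhibition above about 55%, limit read from the data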
Mdm2 MdmX PPI – inhibitors of human Mdm2/MdmX interaction; O15151+Q00987; SaOS-2 split-luciferase Mdm2/MdmX complementation, luminescence; inhibition, % at 8 µM; 3% of 330,000 active; AID 485346;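 active means inhibition of at least 50% at 8 µM in the primary screen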
Mdm2-MdmX conf – human Mdm2/MdmX binding inhibition, confirmed; shares compounds with Mdm2 MdmX PPI; luminescent assay; inhibition, % at 8 µM; 55% of 10,000 active; in the data active means inhibition above about 40%
FLuc counter – counter-screen for Mdm2/MdmX inhibitors: full-length luciferase; shares compounds with Mdm2 MdmX PPI; SaOS-2 full-length luciferase counterscreen, luminescence; inhibition, % at 8 µM; 77% of 6,200 active; AID 504607;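 active means mean inhibition at 8 µM reaching about 37%, which flags the compound as non-specific, limit read from the data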;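 further: p53-null SaOS-2 cells with luciferase driven by a doxycycline-inducible promoter; compound on cells about two nights before reading with doxycycline added after day one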
Of the large screens only hits and unclear results are named; the others gave an inactive call (follow-up assays come after a bar, where shown).

COc1ccc(C2c3c(ncn(Cc4ccco4)c3=N)Oc3ccc4ccccc4c32)cc1 (centres undefined)	Mdm2 MdmX PPI 88 | Mdm2-MdmX conf 53 | FLuc counter 89
CC(=O)c1ccc(Nc2cc(C)nc3c(C)cc(C)cc23)cc1	Beta apoptosis 77, Mdm2 MdmX PPI 64 | Mdm2-MdmX conf 61 | FLuc counter 65
CC1CCN(c2ccc([N+](=O)[O-])cn2)CC1	none
Cc1cc(NC(=O)c2cc(C)on2)no1	none
CC(Sc1ncccn1)C(=O)NNC(=O)c1cccc(Cl)c1 (centres undefined)	none
CCOC(=O)c1sc(=S)n(-c2ccccc2)c1SC	none
O=C(C1CC=CCC1)N1CCN(S(=O)(=O)c2ccc(F)cc2)CC1 (centres undefined)	none (no result: Beta apoptosis)
CS(=O)(=O)c1ccc(CNC(=O)C2(C(F)(F)F)C/C(=C\Cc3ccccc3)CCCO2)cc1 (centres undefined)	none
COc1ccc(CNC(=O)Cn2nnc(-c3ccc(NC(=O)C4CCCCC4)cc3)n2)cc1	Mdm2 MdmX PPI 61 | Mdm2-MdmX conf inactive
CC(OC(=O)CCc1nc2ccccc2c(=O)[nH]1)C(=O)c1ccc(C(C)(C)C)cc1 (centres undefined)	none
COc1ccccc1OCCN1CSC(=S)N(C)C1	Mdm2 MdmX PPI 52 | Mdm2-MdmX conf inactive | FLuc counter 82
O=C(c1ccccc1)c1cccc(NC(=O)c2ccco2)c1	none
COc1ccc(C(C(=O)NC2CCCC2)N(C(=O)c2snc(-c3ccc(F)cc3)c2N)c2ccccc2)cc1 (centres undefined)	none
CCn1cc([N+](=O)[O-])c(C(=O)Nc2nc(-c3ccc(C)cc3)c(C)s2)n1	Mdm2 MdmX PPI 55.5 | Mdm2-MdmX conf inactive
COc1cc2c(cc1OC)CN(c1nc(CN3CCCCC3)nc3sc4c(c13)CCCC4)CC2	Mdm2 MdmX PPI 53 | Mdm2-MdmX conf 44 | FLuc counter 62
N#Cc1ccc(C(=O)N2CCN(c3ncccn3)CC2)cc1	none
Cc1ccc(/C=N/Nc2nc3ccccc3[nH]2)s1	none
CCC1Nc2ncnc(N3CCN(c4ccccc4)CC3)c2N(Cc2ccc(Br)cc2)C1=O (centres undefined)	Mdm2 MdmX PPI 53 | Mdm2-MdmX conf inactive
O=C(NNc1ccccc1Br)C(O)(c1cccc(C(F)(F)F)c1)c1cccc(C(F)(F)F)c1	Beta apoptosis 125, Mdm2 MdmX PPI 94 | Mdm2-MdmX conf 78 | FLuc counter 87
Cc1cc(C)n(-c2nc(Nc3ccccc3C)nc(-n3nc(C)cc3C)n2)n1	Mdm2 MdmX PPI 66.5 (no result: Beta apoptosis, Gli-Sufu antag) | Mdm2-MdmX conf inactive
CCC(=NNC(=O)c1ccc2c(c1)nc(C)n2CC)c1cc(F)ccc1O	Beta apoptosis 89.7, Mdm2 MdmX PPI 58.1 | Mdm2-MdmX conf inactive
COc1cc(Cl)ccc1NC(=S)N(CCCN1CCOCC1)Cc1cn(C)c2ccccc12	Mdm2 MdmX PPI 55.2 | Mdm2-MdmX conf inactive
COC(=O)c1cc(OC)c(OC)cc1NC(=S)N1CCN(c2ccccn2)CC1	none
CN(C)CCNC(=O)/C(=C/c1ccc(-c2cccc(Cl)c2)o1)NC(=O)c1ccccc1	Mdm2 MdmX PPI 90.8 | Mdm2-MdmX conf 61.4 | FLuc counter 44.8
COc1ccc([N+](=O)[O-])c(S(=O)(=O)c2ccccc2)n1	Beta apoptosis 94, Mdm2 MdmX PPI 99 | Mdm2-MdmX conf 98 | FLuc counter 52
CCc1ccc2[nH]c(=O)c(CN(Cc3ccc4c(c3)OCO4)Cc3nnnn3C3CCCC3)cc2c1	Mdm2 MdmX PPI 64 | Mdm2-MdmX conf inactive
COc1ccc(S(=O)(=O)N2CCCCC2)cc1NC(=O)c1ccc([N+](=O)[O-])o1	none
O=c1c2ccccc2nc(/C=C/c2cc(Br)ccc2O)n1CCCO	Mdm2 MdmX PPI 89 | Mdm2-MdmX conf 74 | FLuc counter inactive
O=C1C(=C2SCCCS2)CC/C1=C\c1ccc(F)cc1	Mdm2 MdmX PPI 82 | Mdm2-MdmX conf 81 | FLuc counter inactive
COc1ccc(C(=O)NCCNc2ccccc2[N+](=O)[O-])cc1	none
CNc1nc(Cl)c(SC)c(NCc2ccc(F)cc2)n1	none
Clc1ccc(-c2ccc(/C=N/Nc3cc(N4CCOCC4)nc(N4CCOCC4)n3)o2)cc1	none
O=C(NNC(=O)c1c(O)c2ccccc2[nH]c1=O)c1ccccc1Br	none
Cc1cc(-c2ccc(S(=O)(=O)N3CCN(C)CC3)s2)on1	none
Cc1cc(=O)[nH]c(SCC(=O)NC2CCCc3ccccc32)n1 (centres undefined)	none
c1ccc(CNc2nc(-c3ccccc3)nc3ccccc23)cc1	none (no result: Beta apoptosis)
CCN(CC)S(=O)(=O)c1cccc2cccnc12	none
COc1cccc(C(=O)N2c3cc(C)ccc3OCC2C(C)(C)C)c1 (centres undefined)	none
Cc1cc(Oc2ccccc2)nc(NCc2ccccc2)n1	none
COc1ccc2c(C(=O)NCc3ccc4c(c3)OCO4)c(-c3ccc(S(C)(=O)=O)cc3)sc2c1	Beta apoptosis inconclusive, Mdm2 MdmX PPI 84 | Mdm2-MdmX conf inactive
COc1ccc(OC)c(S(=O)(=O)N2CCCC(C(=O)NCc3cccnc3)C2)c1 (centres undefined)	none
Cc1occc1C(=O)N/N=C/c1ccc(OCc2ccccc2)cc1	none
CCN(CC)c1ccc2c(Cl)c(Br)c(=O)oc2c1	Mdm2 MdmX PPI 100 | Mdm2-MdmX conf 44 | FLuc counter inactive
O=C(COC(=O)c1ccc(Cl)c(S(=O)(=O)N2CCCCC2)c1)NCCc1ccccc1	none (no result: Beta apoptosis)
Oc1[nH]c2ccc(Br)cc2c1N=NC(=S)N1CCOCC1	Beta apoptosis 108, Gli-Sufu antag 86, Mdm2 MdmX PPI 96 | Mdm2-MdmX conf 98 | FLuc counter 54
C=C(CC[C@@H](O)C(C)(C)O)[C@H]1CC[C@]2(C)[C@@H]1CCC1[C@@]3(C)CCC(=O)C(C)(C)C3CC[C@]12C (some centres undefined)	none
COc1cc(OC)cc(C(=O)Nc2nc(CC(=O)NCc3ccc(F)cc3)cs2)c1	Mdm2 MdmX PPI 70 | Mdm2-MdmX conf 65 | FLuc counter 58
NS(=O)(=O)c1ccc(O)c(NC(=O)c2ccc([N+](=O)[O-])cc2)c1	none
COCCCn1c(SCC(=O)NNC(=O)c2cccc(O)c2)nnc1-c1ccncc1	none
CC1CC(C)CN(S(=O)(=O)c2ccc(F)c(C(=O)Nc3ccc(Cl)cc3F)c2)C1 (centres undefined)	Mdm2 MdmX PPI 52 (no result: Beta apoptosis) | Mdm2-MdmX conf inactive
COc1cccc(Sc2nc(-c3ccccc3)ncc2S(C)(=O)=O)c1	Mdm2 MdmX PPI 62 (no result: Beta apoptosis) | Mdm2-MdmX conf inactive
N#CCSc1nc2c(sc(=S)n2Cc2ccco2)c(=O)n1-c1ccc(F)cc1	Mdm2 MdmX PPI 61 | Mdm2-MdmX conf 58 | FLuc counter inactive
Cn1cc(C(=O)Nc2ccccn2)c(=O)c2ccccc21	none (no result: Beta apoptosis)
